Compounds with a hit are over-represented: about 18% of the library has one in this group of screens.
VDR inh = vitamin D3 receptor (human) inhibition | P11473 | AID 504847 | VDR-SRC2-3 peptide fluorescence polarization, 2 h | Potency, µM, hits mostly inhibitors | hit rate 0.93% among 400,000
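VDR–SRC2-3 interaction, FP format. Cmpds 23 nl via pintool, brief spin, 2 h ambient incubation.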
PLK1 PBD block = blocks phosphopeptide binding to human PLK1 polo-box domain. P53350. Plk1 PBD binding of FITC phosphopeptide, fluorescence polarization. Potency, µM, actives largely listed as inhibitors. hit rate 2.8% among 360,000; note: series mostly up to about 57 µM; nearly all actives have a fitted effect of over 65% in size
TDP1 block = TDP1 (human) enzyme inhibition. hit rate 0.28% among 350,000. Q9NUW8. Potency, µM (series often up to 130 µM), actives largely listed as inhibitors. recombinant TDP1, AlphaScreen DNA substrate cleavage. AID 485290; note: nearly all actives have a fitted effect of over 40% in size
Target sequence (Q9NUW8 whole entry, looked up): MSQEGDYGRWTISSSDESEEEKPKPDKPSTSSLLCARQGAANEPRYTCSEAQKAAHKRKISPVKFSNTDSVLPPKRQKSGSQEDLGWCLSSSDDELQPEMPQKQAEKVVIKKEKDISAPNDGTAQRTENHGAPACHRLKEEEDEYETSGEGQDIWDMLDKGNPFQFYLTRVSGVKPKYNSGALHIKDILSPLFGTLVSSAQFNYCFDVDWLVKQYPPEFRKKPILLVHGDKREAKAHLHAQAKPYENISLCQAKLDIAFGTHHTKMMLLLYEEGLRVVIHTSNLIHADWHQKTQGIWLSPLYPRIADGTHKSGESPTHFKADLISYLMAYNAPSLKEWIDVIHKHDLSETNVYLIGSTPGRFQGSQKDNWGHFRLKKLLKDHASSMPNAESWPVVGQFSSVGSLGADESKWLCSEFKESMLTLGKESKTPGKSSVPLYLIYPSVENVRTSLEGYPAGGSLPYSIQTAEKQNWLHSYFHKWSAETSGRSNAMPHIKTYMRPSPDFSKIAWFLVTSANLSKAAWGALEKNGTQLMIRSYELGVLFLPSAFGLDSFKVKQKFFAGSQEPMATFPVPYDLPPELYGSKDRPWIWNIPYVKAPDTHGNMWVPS
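Compounds were preincubated with Tdp1 (1 nM final) for 15 min at room temperature before substrate (15 nM final) started a 5 min reaction; beads (10 ug/ml final) were then added for 10 min before AlphaScreen detection.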
KAT2A inh = GCN5L2 (KAT2A) acetyltransferase inhibition | Potency, µM (titrated, usually from 58.9 µM), most hits filed as inhibitors | GCN5L2 HAT assay, ThioGlo1 CoA-SH fluorescence | hit rate 0.21% among 390,000 | Q92830
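Preincubate 20nM GCN5L2 with compound 15 min, RT → add 50uM ThioGlo1 + 75uM H3(1-25) + 70uM acetyl-CoA → read fluorescence 0 and 20 min. Primary qHTS; fluorescent artifacts likely.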
TDP1 cell noCPT = qHTS for Inhibitors of human tyrosyl-DNA phosphodiesterase 1 (TDP1): qHTS in cells in absence of CPT; DT40 Tdp1-/- hTDP1 cells, no CPT, ATP luminescence, 48 h; Potency, µM (series often up to 46.2 µM), hits mostly inhibitors; hit rate 15% among 420,000; note: nearly all actives have a fitted effect of over 55% in size
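A cellular qHTS used chicken DT40 cells lacking endogenous Tdp1 but carrying stably transfected human TDP1. Compounds were applied without camptothecin, and cell growth kinetics were judged by ATP-dependent luminescence after ≥48 hr.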
TDP1 cell CPT = DT40-hTDP1 cell growth loss with CPT; chicken DT40 Tdp1-/-;hTDP1 cells + 20 nM CPT, ATP luminescence, 48 h; Potency, µM (doses to about 46.2 µM), actives largely listed as inhibitors; hit rate 12% among 420,000; note: nearly all actives have a fitted effect of over 55% in size
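Chicken DT40 Tdp1-/- cells stably complemented with human TDP1 were seeded at 400 cells/well in medium containing 20 nM camptothecin, exposed to pin-transferred compounds, and grown at 37 °C for at least 48 hr. Viability was read as ATP luminescence.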
Hits are given with their value; n = inactive; u = inconclusive; x = not tested or not shown; [ ] = dose if it differs, or a comment. Calls come from the whole dose curve; as a rule, active = well fitted curve in the direction sought with a large enough effect; inconclusive = small, poorly fitted or top-dose-only effect, or another doubt; inactive = no such curve, though single readings can be large; an effect the other way counts as inactive or inconclusive.

SMILES | VDR inh | PLK1 PBD block | TDP1 block | KAT2A inh | TDP1 cell noCPT | TDP1 cell CPT
CC(=O)OCC1OC(n2ccc3ccccc32)C(OC(C)=O)C(OC(C)=O)C1OC(C)=O (centres undefined) | n | 27µM | n | n | u | u
O=C(c1cscn1)N1CCOc2ccc(CN3CCC(Oc4cccnc4)CC3)cc2C1 | x | x | x | x | 0.29µM | u
Cc1ccc(NC(=O)Cn2c(C)cc(C)c(C#N)c2=O)cc1 | n | x | n | n | n | n
Cn1cccc/c1=N\c1cccc[n+]1C | n | n | n | n | 1µM | 1.5µM
Cc1ccc(CN2C(=O)CCC2(C)c2nnnn2Cc2ccccc2)cc1 (centres undefined) | x | n | x | x | n | n
Cc1cc(C)c2c(C)c(C(=O)NCc3ccncc3)oc2c1 | n | n | n | n | n | n
CC1=C(C(=O)N2CCCC(N3CCN(c4ccccc4C)CC3)C2)OCCO1 (centres undefined) | n | n | n | n | u | u
CCCS(=O)(=O)c1nc(S(=O)(=O)c2ccc(C)cc2)c(NCc2ccccc2Cl)s1 | n | x | n | n | n | n
COc1ccc(CN2CCN(C(=O)CCC(=O)Nc3nnc(C(F)(F)F)s3)CC2)cc1F | n | n | n | n | n | n
COc1cccc(Cn2cnc(-c3ccccc3OC)c2-c2cccs2)c1 | x | n | x | x | u | u
CN(C)CCCN(C(=O)c1ccc(S(=O)(=O)N2CCCC2)cc1)c1nc2c(F)cc(F)cc2s1 | n | n | n | n | n | n
Cc1nc2c(C(=O)NCc3ccccc3Cl)c[nH]n2c(=O)c1Cc1cccc(Cl)c1 | n | x | n | u | u | u
COc1ccccc1-c1nnc(C2CCN(S(=O)(=O)c3cccc([N+](=O)[O-])c3)CC2)o1 | n | n | n | n | 21µM | u
Cc1onc(-c2ccccc2)c1C(=O)Nc1cccc(S(=O)(=O)N2CCCCC2)c1 | n | n | n | n | u | u
O=S(=O)(NCc1cccs1)c1ccc(Br)cc1 | n | n | n | n | n | n
COc1ccc(S(=O)(=O)N(Cc2nc(-c3cccc(C)c3)no2)C2CCCCC2)cc1 | n | x | n | n | u | 15µM
Cc1ccc(NC(=O)CCCn2c(=O)c3cccn3c3ccccc32)c(Cl)c1 | n | x | n | n | 12µM | 15µM
CC1(C(=O)NS(=O)(=O)C2CC2)CCCN(C(=O)c2ccccc2)C1 (centres undefined) | x | n | x | x | 2.1µM | 5.2µM
CCC[n+]1c(/C=C/c2c(OC)cc(OC)cc2OC)ccc2ccccc21 | x | x | x | x | 0.089µM | 0.11µM
CCOc1ccc(NC(=O)CN2CCN(Cc3ccccc3)S2(=O)=O)cc1 | n | x | n | n | u | u
Cc1ccc(S(=O)(=O)N(Cc2nc(-c3cccc(C)c3)no2)C2CCCCC2)cc1 | n | x | x | n | 10µM | u
COc1ccc(NC(=O)CSc2nc(-c3ccc(OC)c(OC)c3)[nH]c2-c2ccc(C)cc2)cc1 | n | x | n | n | u | 5.8µM
CC(C)C(NC(=O)c1ccc(C(C)(C)C)cc1)C(=O)NCC(c1ccccc1)N(C)C (centres undefined) | n | n | n | n | 20.6µM | u
CC(C)CC(N)c1csc(Nc2cnccn2)n1 (centres undefined) | x | n | x | x | 9.2µM | 13µM
COc1ccc(-n2c(=S)[nH]c3cc(C(=O)N4CCN(c5ccccc5)CC4)ccc3c2=O)c(OC)c1 | n | n | n | n | n | n
SMILES | VDR inh | PLK1 PBD block | TDP1 block | KAT2A inh | TDP1 cell noCPT | TDP1 cell CPT
CCC(=O)OC1CC(C)N(C(=O)c2ccccc2)c2ccc(C)cc21 (centres undefined) | n | n | n | n | 14µM | 11µM
O=c1c2c([nH]n1-c1ccccc1)C[C@@H](C1CCCCC1)O[C@H]2c1ccc(F)cc1 | x | u | x | x | n | n
CCn1c(-c2ccccc2F)nc2cc(C(=O)NC(c3ccccn3)C(F)(F)F)cc(NC(C)=O)c21 (centres undefined) | x | x | x | x | n | n[9.04 µM]
Cc1cc(NC(=O)C(C)SCC(=O)Nc2ccccc2N2CCCC2)no1 (centres undefined) | n | n | n | n | u | u
CC(=O)COC(=O)C1=NN(c2ccccc2)C(=O)CC1 | n | n | x | n | n | n
COc1ccc(CN(CC(=O)NC2CCCC2)C(=O)CCC(=O)Nc2nc(C)cs2)cc1 | n | n | n | n | n | n
CCCOc1ccc(CNC(=O)CN2C(=O)c3cccnc3Oc3ccc(C)cc32)cc1 | n | x | n | n | u | 23µM
CCN(c1ccccc1)S(=O)(=O)c1nnc(NC(=O)COc2ccc(OC)cc2)s1 | n | x | n | n | n | n
CCOc1cc2c(C#N)c(N(CC)CC)nc(N)c2c(N)n1 | 45µM | n | x | x | 16µM | u
COC(=O)c1ccc(-c2noc(CN(Cc3nccn3C)C(C)C)n2)cc1 | n | 17µM | n | n | u | 13µM
COc1cccc(N2CCN(C(=O)c3nc(-c4ccc(Cl)cc4)n4c3CCCCC4)CC2)c1 | n | x | n | n | u | u
CCCCN(CCCC)S(=O)(=O)c1ccc2oc(C(=O)NCc3ccc(C)cc3)c(C)c2c1 | n | x | n | n | 13µM | 8.2µM
O=C(C1CCCN(Cc2cccc(Cl)c2)C1)N1CCCCC1 (centres undefined) | u | 19µM | x | n | 26µM | u
COc1ccc(S(=O)(=O)N2CC(O)CC2C(=O)OCc2nc3sc(C)c(C)c3c(=O)[nH]2)cc1 (centres undefined) | n | n | n | n | n | n
CCC(=O)Oc1ccc2c(C)cc(=O)oc2c1C | n | n | n | n | 6.5µM | u
O=C(O)COc1cccc(/C=C2/SC(=S)N(Cc3ccccc3)C2=O)c1 | 79µM | 24µM | x | n | n | n
Cc1nn(-c2ccccc2)c2[nH]c(=O)c(CNc3ccc(N4CCOCC4)cc3)cc12 | n | 3µM | n | n | 18µM | 18µM
O=C(Nc1ccc2c(c1)OCO2)c1cc2ncc(Br)cn2n1 | n | 12µM | n | n | 21µM | u
CN(C(=O)c1cccc(NC(=O)Cc2ccc(NC(=O)C3CCCN(C(=O)CCc4ccccc4)C3)cc2)c1)C1CCCC1 (centres undefined) | n | n | x | x | 16µM | u

Screening results (PubChem)
